Screens from PubChem.
This is a sample that favours compounds with a hit; in the whole collection about 5.4% have one here.
ALR inh = blocks human ALR sulfhydryl oxidase activity; P55789; AID 485317; purified ALR, DTT oxidation, H2O2 HRP-luminol luminescence; 290,000 tested, 3.8% active; inhibition, % (test concentration not listed);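 active = mean replicate inhibition above about 79%, with every replicate also reaching it, limit read from the data; inconclusive = only one of the two criteria met; inactive = mean below limit and not every replicate reaching it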
MIN6 prolif = induces beta-cell replication in MIN6 cells; 330,000 tested, 0.29% active; MIN6 cells proliferation, ATPlite luminescence, 48 h; cells starved in 0.2% serum; 100% = growth in 10% serum; proliferation, % at 10 µM; AID 2380;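 active = compounds whose signal lies at least 3.5 SD above the mean of all wells on their plate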;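 note: 0% = DMSO-treated cells in low-serum medium and 100% = 10% serum control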
SMARCA2 act = SMARCA2 function activation, primary screen; MG213 cells, MMTV-luciferase reporter, dexamethasone, overnight; activation, % at 9.1 µM; 370,000 tested, 1% active; in the data active = activation above about 7.8%;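 note: 0% = vehicle wells and 100% = reference activator wells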
Granule exo inh = blocks lytic granule exocytosis | TALL-104 LAMP-1 surface exposure, flow cytometry; cells stimulated with thapsigargin and PMA | inhibition, % at 10 µM | AID 651702 | 360,000 tested, 0.66% active;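 active = inhibition above about 55%, limit read from the data; inconclusive = no clear call, values can overlap the other calls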
JMJD2C inh = blocks human GASC-1 demethylase activity; Q9H3R0; 330,000 tested, 0.069% active; AID 2099; inhibition, % at 2.35 µM; GST-JMJD2C(1-420) H3K9me3 demethylation, DELFIA europium;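 active = more than half of a compound's replicate wells show inhibition beyond 50%, single wells judged on their own value; inconclusive = some, but no more than half, of replicates pass 50% inhibition; inactive = no replicate passes 50% inhibition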;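 note: signal counts dimethyl H3K9 product captured on neutravidin plate; 0% = median of DMSO wells and 100% = 0.3 times that DMSO median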
Target sequence (Q9H3R0 1-420 limits assumed): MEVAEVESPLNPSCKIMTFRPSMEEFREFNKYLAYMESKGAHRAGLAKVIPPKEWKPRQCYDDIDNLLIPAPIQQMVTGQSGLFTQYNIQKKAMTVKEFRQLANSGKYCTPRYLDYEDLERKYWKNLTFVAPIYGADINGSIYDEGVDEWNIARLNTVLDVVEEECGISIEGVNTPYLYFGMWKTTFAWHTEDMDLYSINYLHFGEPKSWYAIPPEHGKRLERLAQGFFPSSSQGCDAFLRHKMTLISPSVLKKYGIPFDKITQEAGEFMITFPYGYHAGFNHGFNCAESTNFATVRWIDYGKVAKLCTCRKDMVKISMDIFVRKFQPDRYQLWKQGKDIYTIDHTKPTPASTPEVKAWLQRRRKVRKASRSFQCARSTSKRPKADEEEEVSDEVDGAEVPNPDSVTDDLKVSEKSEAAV
M18AAP inhibitor = PfM18AAP enzyme inhibition | recombinant PfM18AAP, H-Glu-NHMec fluorogenic cleavage | inhibition, % at 7.35 µM | AID 1822 | 290,000 tested, 1.2% active;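 active = inhibition above the campaign mean inhibition over all tested compounds plus 3 SD, cut at about 28% in these data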;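 note: 0% = plate median of test compound wells and 100% = 2 mM ZnCl2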
* = called active by the depositor.

For CN(Cc1ccccc1)C(=O)OCc1cn(Cc2c(F)cccc2F)nn1 the results were SMARCA2 act -2.
Cc1cc(SCNC(=O)c2ccccc2)ncn1 was read as ALR inh 94*, MIN6 prolif -4, SMARCA2 act -1, Granule exo inh 3, JMJD2C inh 4 and M18AAP inhibitor 23.
Screening COC(=O)[C@]12C[C@H](CC(=O)NCCc3ccccc3OC)C(=O)N(Cc3ccccc3)C1=C[C@H](C(C)(C)C)O[C@@H]2C returned SMARCA2 act -4.
O=C(Nc1nnc(SCc2cccnc2)s1)C1CC(=O)N(c2ccc(F)cc2)C1 (configuration not stated) was read as ALR inh 97*, MIN6 prolif -3, SMARCA2 act 2, Granule exo inh -2, JMJD2C inh 1 and M18AAP inhibitor 3.
`COc1cc(/C=C/C2=NC(=O)C(C)(C)O2)ccc1O` gave ALR inh 99*, MIN6 prolif 0, JMJD2C inh -13 and M18AAP inhibitor 10.
`O=c1cc(-c2ccccc2)oc2cc(O)ccc12` gave SMARCA2 act 4 and Granule exo inh -3.
`Cc1ccc(NC(=O)Nc2cccs2)c(Cl)c1` gave ALR inh 5, MIN6 prolif -3, SMARCA2 act -1, Granule exo inh -5, JMJD2C inh 12 and M18AAP inhibitor 14.
For O=C(NCCc1c[nH]c2ccccc12)C(=O)NCC(c1cccnc1)N1CCN(c2ccccc2)CC1 (configuration not stated) the results were ALR inh 18, MIN6 prolif 4, SMARCA2 act -3, Granule exo inh 1, JMJD2C inh 113 and M18AAP inhibitor -9.
For Cc1nc(Cl)cc(N/N=C/c2ccc(O)cc2)n1 the results were ALR inh 99*, MIN6 prolif -3, SMARCA2 act -4, Granule exo inh 7, JMJD2C inh -2 and M18AAP inhibitor 4.
CCOc1ccccc1N1CCN(C(=S)NCc2ccccc2)CC1 was read as MIN6 prolif -1, SMARCA2 act 0, Granule exo inh 1, JMJD2C inh 3 and M18AAP inhibitor -2.
For CCOc1ccc(NC2CCN(C(C)=O)CC2)cc1 the results were ALR inh 91*, MIN6 prolif -4, SMARCA2 act 0, Granule exo inh 21, JMJD2C inh 3 and M18AAP inhibitor 4.
Screening CCN(CC)c1ccc(NC(=O)c2c(C)noc2C)cc1 returned ALR inh 98*, MIN6 prolif 5, SMARCA2 act -1, Granule exo inh 0, JMJD2C inh 5 and M18AAP inhibitor -13.
`CCc1cc2c(Nc3ccc(O)cc3)nc(C)nc2s1` gave ALR inh 100*, MIN6 prolif -5, SMARCA2 act -2, Granule exo inh 0, JMJD2C inh -6 and M18AAP inhibitor -10.
`COc1ccc(/C=C(\C#N)C(=O)N2COCC2(C)C)cc1` gave ALR inh 3, MIN6 prolif -2, SMARCA2 act -1, Granule exo inh 56*, JMJD2C inh -4 and M18AAP inhibitor 10.
Screening Cc1c(C2Nc3ccccc3C2C)[nH]c2ccccc12 (configuration not stated) returned SMARCA2 act 0.
`COc1ccc(N2C(=O)CSC2c2ccccc2)cc1` (configuration not stated) gave ALR inh 97*, MIN6 prolif -3, SMARCA2 act -2, Granule exo inh -2, JMJD2C inh -43 and M18AAP inhibitor -2.
COc1ccc(-c2cc(C(=O)NN=Cc3ccc(O)c(OC)c3)[nH]n2)cc1 was read as SMARCA2 act 2.
For C=C(C)C(=O)NNc1ccccc1 the results were ALR inh 31, MIN6 prolif 0, SMARCA2 act 2, Granule exo inh -1, JMJD2C inh -4 and M18AAP inhibitor -7.
For S=C(NCc1ccccn1)Nc1cccc(Cl)c1 the results were ALR inh -12, MIN6 prolif -1, SMARCA2 act 0, Granule exo inh -5, JMJD2C inh 0 and M18AAP inhibitor 30*.
For CN=C1S/C(=C\c2ccc(OCC(=O)OC)c(OC)c2)C(=O)N1C the results were ALR inh 0, MIN6 prolif -1, SMARCA2 act 4, Granule exo inh 12, JMJD2C inh 3 and M18AAP inhibitor -3.
Screening CC(C)c1ccc(NC(=O)c2cc(-c3cc(F)ccc3OCC3CCCO3)n[nH]2)cc1 (configuration not stated) returned SMARCA2 act -1 and Granule exo inh 1.
`CCOc1cc(/C=C2\NC(=O)NC2=O)cc([N+](=O)[O-])c1O` gave ALR inh 88*, MIN6 prolif 5, SMARCA2 act 4, Granule exo inh 3, JMJD2C inh 4 and M18AAP inhibitor 12.
For Nc1[nH]c(N=NC(=O)c2ccc(F)cc2)c2ccccc12 the results were ALR inh 99*, MIN6 prolif 0, SMARCA2 act 1, Granule exo inh -1, JMJD2C inh 3 and M18AAP inhibitor 4.
For CCCCOc1cccc(C(=O)NCCc2ccccc2-c2ccccc2CCC(=O)NCc2ccccc2)c1 the results were SMARCA2 act -3.
`CCNC(=O)C[C@H]1CC[C@H]2[C@@H](COc3ccc(NC(=O)c4ccc5c(c4)OCO5)cc3C(=O)N2C)O1` gave SMARCA2 act -4.
`Cc1ccc(NC(=O)Cn2nnc(-c3ccccc3F)n2)cc1C` gave SMARCA2 act -5.
Cc1sc2nc(CSc3nc4ccccc4s3)[nH]c(=O)c2c1C was read as ALR inh 99*, MIN6 prolif -5, SMARCA2 act 2, JMJD2C inh -26 and M18AAP inhibitor 12.
O=C(Nc1cccc2[nH]ncc12)NS(=O)(=O)c1ccccc1 was read as ALR inh 97*, MIN6 prolif -1, SMARCA2 act 0, Granule exo inh -9, JMJD2C inh 3 and M18AAP inhibitor 4.
For COc1cccc(C(=O)N[C@H](C(=O)N2CCC[C@H]2C(=O)NC2CCCC2)C2CCCCC2)c1 the results were SMARCA2 act -1.
